# Values without a mark were called inactive. How the calls were made is not given here.
# Assay: fluorescence polarization artefacts, biochemical, 57K campaign, artefact control, dose response (AID 1342)
# Conditions: PKD fluorescence polarization interference counter-screen
structure (smiles),measurement,value
C/C(=N\Nc1ncc(Cl)cc1Cl)c1ccccn1,IC50,16.7 µM
